Sampled rows, rich in hits. Any-hit rate of the full collection: about 3%.
p53ts 39C tox – p53ts cell cytotoxicity, nonpermissive temperature. H1299-p53A138V viability at 39C, ATP luminescence, 24 h. Potency, µM (highest dose often 46.1 µM), for inactives: at the highest dose activity change, negative = cell killing, actives largely listed as cytotoxic. hit rate 1.5% among 130,000. AID 902; also: % is scaled to controls: 0 for no effect and ±100 for the full control effect; nearly all actives have a fitted effect of over 55% in size
CRE Fsk mod – modulators of forskolin-stimulated CRE signaling in CHO cells. AID 662. CHO CRE-bla reporter (cAMP response element driving beta-lactamase), forskolin EC10, beta-lactamase ratio. Potency, µM (top dose mostly 38.2 µM), for the others: top-dose activity change, negative = inhibition, most hits filed as activators. hit rate 2.5% among 71,000; active = well fitted activation curve with a large enough effect in the signal ratio, with a control signal flat, not every such curve was filed as active; inconclusive = small, poorly fitted or top-dose-only effect, or effect the other way, or a change in a side signal; the % refers to the signal ratio; also: % of control where 0% means no effect
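Using CellSensor CRE-bla CHO cells in Opti-MEM with 0.5% dialyzed FBS, compounds were titrated with EC10 NKH 477 for 3 h at 37 °C. CCF4 ratio (460/530 nm) gave %Activity; AC50 derived.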
Peg3 imprint – genomic imprint erasure induction; Potency, µM (titrated, usually from 60.7 µM), for inactives: at the top dose activity change, positive = activation, most hits filed as activators; hit rate 0.02% among 110,000; mouse ES Peg3-LacZ reporter, beta-gal luminescence, 40 h
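Imprint erasure is scored as LacZ activity from the silenced maternal Peg3 allele in feeder-free female ES cells cultured 40 h with LIF. Luminescence is normalized to in-plate negative controls and fitted to the Hill equation.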
IkB signaling – inhibitors of IkB signaling in ABC-DLBCL cells. ABC-DLBCL IkBa-CBG/CBR dual luciferase ratio, 4 h; response scale: scaled: untreated 0%, proteasome inhibitor 100%. Potency, µM (highest dose often 57.1 µM), without a hit: at the top dose IkBa stabilization activation. AID 445. hit rate 0.04% among 110,000; active = well fitted curve in the direction sought with a large enough effect in the signal ratio, not every such curve was filed as active; inconclusive = small, poorly fitted or top-dose-only effect, or a change in a side signal; the % refers to the signal ratio;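 also: the direction sought is a rising ratio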
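Curves were fitted separately to fusion (green), unfused (red) and ratio luminescence, then classed by r2, magnitude and activity. Cells: OCI-Ly3, 4 h compound plus doxycycline at 37C; 10 uM MG-132 defined full response.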
p53ts 32C tox – cytotoxicity in p53ts cells at permissive temperature; AID 924; H1299-p53A138V at 32C, ATP luminescence viability, 24 h; Potency, µM (highest dose often 46.1 µM), for inactives: top-dose activity change, negative = cytotoxicity, hits mostly cytotoxic; hit rate 0.93% among 130,000;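 also: 0% = DMSO and -100% = full killing by reference compound; nearly all actives have a fitted effect of over 55% in size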
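Cells: H1299 p53ts (A138V), 600/well, pre-incubated 16–30 h at 37C. Cpd up to 46 uM, 24 h, 32C. Readout: ATPlite luminescence, 20 min RT. Normalization: DMSO vs tamoxifen 100 uM. AC50 by Hill equation.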
Active calls of the source: *; ? = inconclusive; . = not tested or not shown; [ ] = another dose, or the depositor's remark. Unless noted, calls follow the shape of the dose curve; as a rule, active = well fitted curve in the direction sought with a large enough effect; inconclusive = small, poorly fitted or top-dose-only effect, or another doubt; inactive = no such curve, though single readings can be large; an effect the other way counts as inactive or inconclusive. Potency is read from the fitted curve at half-maximal effect.

SMILES	p53ts 39C tox	CRE Fsk mod	Peg3 imprint	IkB signaling	p53ts 32C tox
CC(=O)Nc1ccccc1-c1nc2ccccc2n(CC(=O)c2ccc(Br)cc2)c1=O	-11%	.	-2%[10.9 µM]	3%	10%
CCCOc1ccc(CC2C(=O)Nc3ccc(Br)cc32)cc1 (centres undefined)	20µM*	.	-6%[10.9 µM]	-1%	?
COc1ccc(CNC(=O)C2CCN(c3nc4ccc(C)cc4[nH]3)CC2)cc1	-9%	.	-4%[10.9 µM]	-1%	16%
Cc1ccc(NC(=O)c2ccc(NC(=O)N3CCSc4ncccc43)cc2)c(Cl)c1	?	.	-12%[10.9 µM]	1%	10µM*
COCc1nnc(NC(=O)c2cc(OC)c(OC)c(OC)c2)s1	25%	.	-8%[10.9 µM]	?	-5%
COc1ccc(-c2cnnn2-c2ccc(NC(=O)c3ccco3)cc2)cc1OC	-4%	3.2µM*	10%	-3%	2%
Cc1cccc(NC(=O)CSc2ncc(-c3ccc(Br)cc3)[nH]2)c1	13µM*	.	27%[10.9 µM]	?	?
COc1ccc(N2CCN(C(=O)c3cc4c(-c5cccc(OC)c5)nn(C)c4s3)CC2)cc1	-3%	4µM*	-28%	2%	0%
COc1ccc2cc(-c3nc4ccc(C(=O)O)cc4[nH]3)c(=O)oc2c1	2.5µM*	.	-91%[10.9 µM]	?	1.6µM*
CCOC(=O)C(C)Oc1cccc2c(=O)n(CC(=O)NCc3ccc4c(c3)OCO4)ccc12 (centres undefined)	10%	?	-10%	-3%	-6%
Nc1nc(Cl)nc2c1ncn2[C@@H]1O[C@H](CO)[C@@H](O)[C@H]1O	?	.	-2%	.	20µM*
COc1ccccc1NC(=O)c1ccc(-c2nc(COc3ccc(C)cc3)c(C)o2)cc1	?	.	-11%[10.9 µM]	?	12%
O=C(Nc1ccon1)c1csc2c1CCCC2	-4%	-5%	0%	-2%	-13%
O=C(/C=C/N1CCOCC1)c1cc2ccccc2o1	?	-2%	-41%	6%	13µM*
Cc1nc(SCC(=O)NCc2ccco2)c2c(C)c(C)sc2n1	3%	3.2µM*	4%	?	9%
COc1cccc(NC(=O)Cn2c(=O)n(CCc3ccccc3)c(=O)c3c4c(sc32)CN(C(C)=O)CC4)c1	-6%	.	19%[10.9 µM]	3%	7%
Cc1ccccc1C(=O)Nc1ccc2c(c1)OCO2	13µM*	3%	.	5%	10µM*
O=c1/c(=C/c2ccccn2)sc2nc3ccccc3n12	?	?	7%	?	10µM*
COc1cccc(NC(=O)C2CCCN(c3nnc(-n4c(C)ccc4C)s3)C2)c1 (centres undefined)	-2%	.	-15%[10.9 µM]	?	2%
CCOC(=O)c1ccccc1NC(=O)Cn1c(-c2nonc2N)nc2ccccc21	-4%	2µM*	-19%	7%	-1%
COc1ccc(-c2noc(N3CCC(C(=O)N4CCN(c5ccccc5F)CC4)CC3)n2)cc1	40%	.	-12%[10.9 µM]	-1%	40%
Cc1ccc(C)c(NC(=O)Cn2c(=O)n(Cc3ccco3)c(=O)c3oc4ccccc4c32)c1	-10%	.	?	-2%	9%
Cc1ccc(-c2nc3cc(C(C)C)ccc3o2)cc1NC(=O)c1cc2ccccc2o1	4%	.	-12%[10.9 µM]	42%	0%
COc1ccc(NC(=O)c2ccco2)cc1NC(=O)COc1cc(C)ccc1C(C)C	?	.	-11%[10.9 µM]	-2%	-30%
Cn1c(C(=O)Nc2ccc3c(c2)OCO3)cc2sccc21	16µM*	?	-52%	3%	?
SMILES	p53ts 39C tox	CRE Fsk mod	Peg3 imprint	IkB signaling	p53ts 32C tox
CCc1ccc(CNc2ncc(-c3cccc(OC)c3)n2C)cc1	?	.	-37%[10.9 µM]	-3%	-19%
CCC(=O)c1ccc(OCC(=O)O)cc1	-15%	-4%	-14%	0%	7%
COc1cc2oc(-c3ccccc3)cc(=O)c2cc1O	7.9µM*	?	-11%	?	?
COc1cccc(C2=NOC(C(=O)NCc3ccc(F)cc3)C2)c1 (centres undefined)	-23%	13µM*	0%	3%	3%
C=CCN1C(=O)C2C(C(=O)NCc3ccccc3)C3(C)C=CC2(O3)C1C(=O)NC(C)(C)C (centres undefined)	-1%	-3%	10µM*	-1%	10%
Fc1ccc(-c2noc3ncnc(N4CCCCC4)c23)cc1	-12%	.	-4%[10.9 µM]	-2%	4%
COC(=O)c1cc(OC)c(OC)cc1NC(=O)c1ccccc1	-2%	0.4µM*	-3%	0%	10%
O=c1cc(-c2cccc(O)c2O)oc2ccccc12	10µM*	?	-62%	0%[11.4 µM]	?
C=CCn1c(=O)c2ccccc2n2c(SCc3nc(N)nc(Nc4ccccc4C)n3)nnc12	0%	7.9µM*	-1%	0%	-5%

Screens: PubChem, National Center for Advancing Translational Sciences (NCATS)
